Source: PubChem BioAssay (NCI)
Compounds without any hit were thinned out: in the full panel of roughly 83,000, 20% have a hit.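 Interpretation: 100, growth as untreated; towards 0, rising growth inhibition; 0, no net growth; 0 to -100, cell death. Compounds scoring below 10 were considered active.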 Active and inactive are the calls of the source.

Legend:
Test in all cases: NCI-60 one-dose screen, 48 h (100 = growth as untreated, 0 = no growth, -100 = all killed)
Conditions in all cases: 10 µM unless noted
[1] = test system: NCI-H23 lung
[2] = test system: NCI-H226 lung
[3] = test system: NCI-H322M lung
[4] = test system: HOP-62 NSCLC
[5] = test system: NCI-H460 lung
[6] = test system: HOP-92 NSCLC
[7] = test system: NCI-H522 lung
[8] = test system: A549/ATCC NSCLC
[9] = test system: 786-0 renal
[10] = test system: COLO 205 colon
[11] = test system: DU-145 prostate
[12] = test system: K-562 leukemia
[13] = test system: MALME-3M melanoma
[14] = test system: MDA-MB-231 breast
[15] = test system: RXF 393 renal
[16] = test system: SF-268 CNS
[17] = test system: SF-295 CNS
[18] = test system: SF-539 CNS
[19] = test system: UACC-257 melanoma
[20] = test system: M14 melanoma

Measured: growth

CCOC(=O)C1=C(CCl)N(C)C(=O)NC1c1ccc2c(c1)OCO2 (stereo not given)
inactive: [1] 70.7% | [2] 77% | [3] 85% | [4] 74.7% | [5] 72.1% | [6] 53.9% | [7] 32.7% | [8] 87.5% | [9] 53.9% | [10] 69.1% | [11] 33.4% | [12] 16.7% | [13] 65% | [14] 65.3% | [15] 41.3% | [16] 91.6% | [17] 95.1% | [18] 32.5% | [19] 59.5% | [20] 42.1%

COc1cc2ncnc(Nc3ccc(S(=O)(=O)Nc4nccs4)cc3)c2cc1OCCCN1CCCC1
inactive: [1] 99.8% | [2] 105% | [3] 103% | [4] 103% | [5] 107% | [6] 119% | [7] 94.1% | [8] 102% | [9] 105% | [10] 113% | [11] 105% | [12] 84.2% | [13] 101% | [14] 104% | [15] 99% | [16] 99.2% | [17] 106% | [18] 101% | [19] 99.6% | [20] 109%

CCN1CCN(CCNc2nccc(-c3c(-c4ccc(F)c(O)c4)nc4occn34)n2)S1(=O)=O
active: [2] 6.71% | [7] -3.38%
inactive: [1] 14% | [3] 64.3% | [4] 33.7% | [5] 34.9% | [6] 68.5% | [8] 23% | [9] 56.7% | [10] 29% | [11] 26.8% | [12] 10.3% | [13] 26.4% | [14] 73.2% | [15] 25.8% | [16] 28% | [17] 28.9% | [18] 75.9% | [19] 43.6% | [20] 21.6%

N=C(N)c1ccc(-c2ccc(-c3ccccc3)o2)o1
active: [5] 6.8% | [10] -73.1% | [12] 9.73%
inactive: [1] 49.6% | [2] 78.5% | [3] 60.3% | [4] 46.9% | [6] 24.2% | [7] 50.5% | [8] 26.2% | [9] 33.4% | [11] 46.3% | [13] 50.3% | [14] 29.8% | [15] 47% | [16] 38.1% | [17] 44% | [18] 35.3% | [19] 69.3% | [20] 14.1%

C[C@@H]1CN(c2cnc(C(=O)Nc3cc(F)cc4cccnc34)cn2)C[C@H](C)N1
inactive: [1] 63% | [2] 44.8% | [3] 93.1% | [4] 83.8% | [5] 88.9% | [6] 46% | [7] 51.7% | [8] 94.6% | [9] 60.6% | [10] 13% | [11] 84.1% | [12] 28.5% | [13] 65.2% | [14] 37.7% | [15] 39.8% | [16] 88.1% | [17] 101% | [18] 94.7% | [19] 41.4% | [20] 73.9%

O=c1cc(C(F)(F)F)c2cc(-c3cc4ccccc4c(=O)o3)c(O)cc2o1
inactive: [1] 54.9% | [2] 68.4% | [3] 87.6% | [4] 82.6% | [5] 58.9% | [7] 31.3% | [8] 78.5% | [9] 80.2% | [10] 107% | [11] 96.5% | [12] 50% | [13] 91.5% | [14] 85.7% | [15] 86.3% | [16] 79.2% | [17] 89.4% | [18] 73.3% | [19] 70.6% | [20] 68%
active: [6] -0.397%

COc1ccc(-c2cc(-c3cccnc3)nc3sc4c(N)c(C(C)=O)c(-c5ccccc5)nc4c23)cc1OC
inactive: [1] 66.7% | [2] 94.3% | [3] 90.5% | [4] 76.5% | [5] 78% | [6] 61.9% | [7] 56.6% | [8] 69% | [9] 68.9% | [10] 94.8% | [11] 80.9% | [12] 32.3% | [13] 93.3% | [14] 51.5% | [15] 50.1% | [16] 69.6% | [17] 48.7% | [18] 52.8% | [19] 92.3% | [20] 104%

Cc1cc(=O)n(C(=S)Nc2ccc(Cl)cc2)c2cc(O)ccc12
inactive: [1] 85.6% | [2] 80.5% | [3] 97.7% | [4] 84.1% | [5] 110% | [6] 84.6% | [7] 94.9% | [8] 106% | [9] 109% | [10] 103% | [11] 109% | [12] 113% | [13] 91.5% | [14] 92.4% | [15] 99.7% | [16] 102% | [17] 99.8% | [18] 101% | [19] 110% | [20] 108%

O=C1C=CC2(O)OC/C(=C\c3ccccc3)C(O)=C2C1=O (stereo not given)
active: [4] 5.5% | [6] -3.3% | [7] -73.1% | [9] -41.3% | [12] 5.02% | [13] -37.8% | [14] -22.4% | [15] -64.7% | [18] -38.8%
inactive: [1] 36.1% | [2] 81% | [3] 72.2% | [5] 29.1% | [8] 42.2% | [10] 36.2% | [11] 24.2% | [16] 19.1% | [17] 74.8% | [19] 65.9% | [20] 27%

O=C1/C(=C/c2ccc(Cl)cc2)CN(C(=O)C(Cl)Cl)C/C1=C\c1ccc(Cl)cc1
active: [1] -69.2% | [2] -24.4% | [3] -70.9% | [4] -61.5% | [5] -64.9% | [6] -59.9% | [7] -60.3% | [8] -21.2% | [9] -80.2% | [10] -68.5% | [11] -89.7% | [12] -3.91% | [13] -65% | [14] -23.9% | [15] -88.2% | [16] -74.9% | [17] -86.7% | [18] -96.3% | [19] -42.3% | [20] -68.7%

CN1CCOCCN(C)Cc2ccc3ccc(cc3c2)CN(C)CCOCCN(C)Cc2ccc3ccc(cc3c2)C1
inactive: [1] 90.2% | [2] 111% | [3] 99.6% | [4] 91.8% | [5] 59.5% | [6] 85.8% | [7] 110% | [8] 96.3% | [9] 75.8% | [10] 94.6% | [11] 57.8% | [13] 68.8% | [14] 70.8% | [15] 75.9% | [16] 84.9% | [17] 103% | [18] 79.3% | [19] 110% | [20] 99.4%
active: [12] -10.3%

COc1cc(-c2nccc3[nH]c(-c4cccc5[nH]ccc45)nc23)cc(OC)c1OC
active: [5] 7.17% | [6] -2.13% | [7] -15.7% | [9] 7.27% | [10] -62.9% | [12] 8.35% | [18] 3.35%
inactive: [1] 26.8% | [2] 34% | [3] 64% | [4] 12.2% | [8] 17.3% | [11] 22.7% | [13] 56% | [14] 19.7% | [15] 50.8% | [16] 34.2% | [17] 21% | [19] 58.7% | [20] 20.6%

O=C(O)c1cn(C2CC2)c2cc(N3CCN(C(=O)N/N=C/c4cccc5ccccc45)CC3)c(F)cc2c1=O
inactive: [1] 93.9% | [2] 94.3% | [3] 101% | [4] 95.2% | [5] 106% | [6] 97.2% | [7] 81% | [8] 106% | [9] 71.7% | [10] 114% | [11] 104% | [12] 103% | [13] 101% | [14] 94.9% | [15] 95.5% | [16] 86.3% | [17] 104% | [18] 93.4% | [19] 98.8% | [20] 93.1%

CC(C)(Sc1cc(C(C)(C)C)c(O)c(C(C)(C)C)c1)Sc1cc(C(C)(C)C)c(OC(=O)CCC(=O)O)c(C(C)(C)C)c1
inactive: [1] 40% | [2] 67.4% | [3] 56.4% | [4] 44.7% | [5] 28.9% | [6] 35.8% | [7] 36.9% | [8] 28.6% | [9] 44.7% | [10] 55% | [11] 57.2% | [12] 69.4% | [13] 65.8% | [14] 58.3% | [15] 67% | [16] 57.3% | [17] 42.1% | [18] 47.8% | [19] 61.8% | [20] 50.9%
